Each structure is given as a SMILES string. The campaign covered roughly 650,000 compounds. About 5,900 (0.91%) were called active. Rule as the data show it: active = inhibition above about 50%; inactive = the rest. For the sample, actives were picked, then their nearest neighbours and some compounds at random.

The target in the assay is Microphthalmia-associated transcription factor (Homo sapiens) (UniProt O75030). In words: MITF inhibitors, primary screen, biochemical, AlphaScreen, human (AID 1259374).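 Also: 0% = vehicle wells with protein.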 The following applies: AlphaScreen MITF homodimerization, bead proximity signal; at 2.6 µM; stronger effect = higher value. A general note: In Alpha technology, singlet oxygen from a donor bead excites a nearby acceptor bead.
Sequence of Microphthalmia-associated transcription factor (Homo sapiens) (O75030 whole entry, looked up): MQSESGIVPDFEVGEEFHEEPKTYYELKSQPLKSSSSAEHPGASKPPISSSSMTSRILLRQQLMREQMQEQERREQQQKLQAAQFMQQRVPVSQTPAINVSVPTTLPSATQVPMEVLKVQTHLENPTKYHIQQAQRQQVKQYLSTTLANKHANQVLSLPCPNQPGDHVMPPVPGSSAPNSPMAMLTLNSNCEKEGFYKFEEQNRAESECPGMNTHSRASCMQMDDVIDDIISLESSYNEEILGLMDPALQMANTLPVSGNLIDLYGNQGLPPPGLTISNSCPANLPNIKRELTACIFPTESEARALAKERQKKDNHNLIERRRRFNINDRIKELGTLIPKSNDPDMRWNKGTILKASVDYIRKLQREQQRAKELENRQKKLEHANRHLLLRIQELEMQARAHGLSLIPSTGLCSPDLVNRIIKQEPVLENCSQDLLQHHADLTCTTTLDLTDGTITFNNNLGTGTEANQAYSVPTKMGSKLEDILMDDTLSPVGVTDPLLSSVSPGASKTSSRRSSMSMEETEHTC
For `COc1ccc(Cn2nc(-c3ccncc3)oc2=O)cc1`, the inhibition was 3.66% (inactive). Next, `CCOC(=O)c1[nH]c(COC(C)=O)c(CCC(=O)OC)c1C`: -19.8% (inactive); `O=C1C(=O)N(Cc2cccnc2)C(c2cccnc2)/C1=C(/O)c1ccccc1` (centres undefined): 5.16% (inactive); `COC(=O)CSCC(=O)Nc1cc(C(F)(F)F)ccc1Cl`: 3.79% (inactive). Next, `CN(CCC(=O)O)Cc1cccc(Cl)c1`: 69.7% (active); `CC1=C(C(=O)OC2CCCC2)C(c2ccc(C)o2)C2=C(CCCC2=O)N1` (centres undefined): 2.33% (inactive). Next, `Cc1cnc(C)c(-c2ccc3c(c2)CC(CNC(=O)/C=C/c2cccc(F)c2F)O3)n1` (centres undefined): 10.3% (inactive). `O=C(Nc1ccc2c(c1)OCO2)C(c1ccccc1)N1CCC(Cc2ccccc2)CC1` (centres undefined): the inhibition is -8.34% (inactive).

Regarding `Cc1ccc(OCC(=O)N/N=C/c2cc(C)ccc2O)cc1`, the inhibition was 15.3% (inactive). Next, `O=C(CSc1ncnc2nc[nH]c12)c1ccc(O)c(O)c1`: 82.1% (active); `COc1cc(/C=C2/SC(=S)N(C(CCSC)C(=O)O)C2=O)ccc1O` (centres undefined): 15.5% (inactive); `O=C(c1ccccc1)N1CCN(Cc2ccc(Cl)cc2)CC1`: 48.9% (inactive). For `NC(=O)COC(=O)/C=C/c1ccc(I)o1` the value was 52.1% (active); for `Nc1cccc(-c2ccc(C(=O)Nc3ccc(N4CCOCC4)cc3)s2)c1`, 13.4% (inactive). With `COc1cccc(/C=N\NC(=O)CN2CCN(C)CC2)c1`, the inhibition was -8.3% (inactive).

In the case of `COc1cccc(N2CCN(Cc3cccs3)CC2)c1`, the inhibition is 42.8% (inactive). For `CC1(C)CC(=O)C2=C(C1)Nc1ccccc1N(C(=O)Cc1ccccc1)C2c1ccc(-c2ccc([N+](=O)[O-])cc2)o1` (centres undefined) the value was 65.2% (active); for `CC(C)(C)NCCOCCOc1ccc(I)cc1`, 40.6% (inactive). Next, `CCOC(=O)CSC1=Nc2ccccc2C2=NC(C(C)C)C(=O)N12` (centres undefined): 1.69% (inactive); `CCOc1ccc(OCCCCNCCO)cc1`: 63.6% (active). As to `Clc1cccc(CN2CCN(c3ccccn3)CC2)c1`, the inhibition was 50.1% (inactive). With `COCCNCC(=O)Nc1cccc(C)c1C`, the inhibition was -3.31% (inactive). Next, `O=c1cc(CNc2ccc(S(=O)(=O)N3CCCC3)cc2)c2cc3c(cc2o1)CCC3`: 10.1% (inactive). For `Cc1cc(C)nc(NC(=O)c2ccccc2Br)c1` the value was -3% (inactive); for `COc1ccc(/C(C)=N/N)cc1CN1CCCCC1`, -0.23% (inactive); for `CCS(=O)(=O)N1CCN(C2CCCCC2C)CC1` (centres undefined), 51.2% (active). For `Cc1ccc(CS(=O)(=O)CCC(=O)NCc2ccc(F)cc2)cc1`, the inhibition was 9.88% (inactive).

Turning to `COCCOC(=O)c1sc(=S)n(CCOC)c1N`, the inhibition was -3.44% (inactive).

For the compound `COc1ccccc1N(C(C)=O)C1C=CS(=O)(=O)C1` (centres undefined), the inhibition is 1.71% (inactive). Next, `CCN1C(=O)/C(=C/c2ccc(-c3ccc(Br)cc3)o2)N(CC)C1=S`: -10.4% (inactive); `CCCS(=O)(=O)N1CCN(C(C)C)CC1`: 87.2% (active). Next, `C=CCN=Cc1c(C)[nH]n(-c2ccc([N+](=O)[O-])cc2)c1=O`: 0.33% (inactive); `Cn1c(N)c(C(=O)CSc2ncnc3nc[nH]c23)c(=O)n(C)c1=O`: 10.9% (inactive); `C=CCNC(=O)c1sc(=S)n(CC)c1N`: 60.2% (active). Next, `Oc1c(C(Nc2ccccn2)c2ccc(OC(F)F)cc2)ccc2cccnc12` (centres undefined): 12.2% (inactive); `Cc1ccc(N2CCN(Cc3cccnc3)CC2)cc1`: 9.13% (inactive); `CC(C)Nc1cc(N2CCN(c3ncccn3)CC2)c2noc3c2c1C(=O)c1ccccc1-3`: 5.09% (inactive). With `Cc1ccc2c(c1)-c1onc(C(=O)Nc3ccc(Cl)cn3)c1CO2`, the inhibition was 12.1% (inactive). Turning to `C/C(=N\Nc1nc(C(C)(C)C)cs1)c1ccccc1O`, the inhibition is 6.2% (inactive). With `COc1c(S(=O)(=O)N2CCN(Cc3ccccc3)CC2)ccc(Cl)c1Cl`, the inhibition is -5.29% (inactive).

`CC1CN(C(=O)COC(=O)c2cc(O)c(O)c(O)c2)CC(C)O1` (centres undefined): the inhibition is 54.2% (active). For `Cc1nc(NCCCN2CCOCC2)cc(-c2ccccn2)n1` the value was 12.2% (inactive); for `COc1ccc(C2=NN(c3nc(-c4ccccc4)c4cc(Cl)ccc4n3)C(c3ccc([N+](=O)[O-])cc3)C2)cc1` (centres undefined), -4.92% (inactive). In the case of `CCN1CCN(CC(=O)Nc2ccc(N(CC)CC)cc2C)CC1`, the inhibition is 70.1% (active). Next, `CN(C)c1ccc(C2/C(=C(/O)c3ccccc3)C(=O)C(=O)N2CCO)cc1` (centres undefined): -0.75% (inactive); `COc1ccccc1N1CCN(S(=O)(=O)c2ccccc2[N+](=O)[O-])CC1`: -2.42% (inactive). Next, `CC(C)C(c1nnnn1C(C)C)N1CCN(c2ccccc2F)CC1` (centres undefined): 7.59% (inactive); `O=C(N/N=C/c1ccc([N+](=O)[O-])cc1)c1cccc(I)c1`: 10.1% (inactive). Next, `O=C(NCCO)/C(=C/c1ccco1)NC(=O)c1ccccc1`: 13.5% (inactive); `COc1ccc(C(=O)N/N=C/c2ccc(O)c3ncccc23)cc1`: 100% (active).

As for `CC(CCn1cccn1)NC(=O)CCc1nnc(-c2ccccc2)o1` (centres undefined), the inhibition was 1.03% (inactive). For `CO[C@@H](C1CCCCC1)[C@@H](C)[C@H](OCc1cccc(Br)c1)[C@@H](C)CO` the value was -6.84% (inactive). For `CCN(C(=O)Cc1nc(N)n[nH]1)C1(C(=O)Nc2ccc(C)cc2)CCCCC1` the value was 63% (active); for `Cc1cccc(NC(=O)c2sc3nc4c(cc3c2N)CCC4)c1C`, 21.2% (inactive); for `CCOc1cccc(C(=O)Nc2ccc3oc(-c4ccc(Cl)c(Cl)c4)nc3c2)c1`, 4.15% (inactive).

Take `Cc1cccc(CN2CCC(N3CCN(C(=O)c4cccs4)CC3)CCC2=O)c1` (centres undefined): the inhibition was -6.77% (inactive). As to `O=C(c1cccs1)N1CCN(S(=O)(=O)c2ccc(Cl)cc2)CC1`, the inhibition is -0.92% (inactive).

Regarding `CCNC(=S)NNC(=O)c1cccc(S(=O)(=O)Nc2ccc(C)cc2C)c1`, the inhibition is 6.71% (inactive). For `C/C(N)=C(/C#N)C(=O)COC(=O)c1c2c(nc3ccccc13)/C(=C/c1ccco1)CC2` the value was 81.7% (active); for `COc1cc(/C=N/n2c(-c3ccncc3)n[nH]c2=S)cc(OC)c1OC(C)=O`, 6.48% (inactive).

In the case of `COc1cc(CN2CCN(Cc3ccc(Cl)cc3)CC2)c([N+](=O)[O-])cc1OC`, the inhibition was 65.5% (active).

For the compound `CCOC(=O)C1=C(C)N=C2SCC(=O)N2C1c1cc(OC)c(OC)c(OC)c1` (centres undefined), the inhibition is 15.1% (inactive). For `CSc1ccc(CN2CCN(S(=O)(=O)c3ccc([N+](=O)[O-])cc3)CC2)cc1` the value was 53.2% (active). As to `COc1ccc(CNCC2CN(CC(C)C)CCO2)cc1` (centres undefined), the inhibition was 54.3% (active). For `N#Cc1cc2cc3c(cc2nc1SCC(=O)Nc1nccs1)OCO3` the value was 5.9% (inactive); for `CCN(CC)S(=O)(=O)c1ccc(C(=O)NCCO)cc1`, -0.2% (inactive). For `Oc1cccc(/C=N/Nc2ccc(Cl)nn2)c1O` the value was 89.8% (active); for `CCC1CCCCN1Cc1c(O)ccc2c(=O)c(Oc3ccc(OC)cc3)c(C(F)(F)F)oc12` (centres undefined), -1.92% (inactive). Next, `Cc1ccc(-c2nn3c(C)nnc3s2)cc1NC(=O)COc1ccc(Cl)cc1C`: -9.16% (inactive); `COc1ccc(N2CCN(Cc3ccc(Br)s3)CC2)cc1`: 71.6% (active).

Consider `O=C(Nc1nc(-c2ccc(Br)cc2)cs1)N1CCOCC1`, for which the inhibition is 6.09% (inactive). Next, `c1cc2c(cc1Cn1nnnc1CN1CCN(C3CCCC3)CC1)OCO2`: 7.92% (inactive); `COc1ccc2c(c1)CC(C(=O)Nc1ccc(-c3ccncc3)cc1Oc1ccccc1)CO2` (centres undefined): 12.9% (inactive). Next, `COc1cc(C=O)ccc1OCC(=O)c1ccc(C)c(C)c1`: 11.1% (inactive); `COc1cc(/C=N/NC(=O)c2cccnc2)ccc1Oc1ccc([N+](=O)[O-])cc1[N+](=O)[O-]`: 12.4% (inactive); `COCc1nc2ccccc2n1CCc1noc(-c2cccs2)n1`: 8.99% (inactive). Next, `COc1ccc(CN2CCc3nnc(C4CCCO4)n3CC2)c(OC)c1OC` (centres undefined): -1.23% (inactive).

Consider `c1ccc(-c2nnc3sc(-c4ccc5c(c4)OCCO5)nn23)cc1`, for which the inhibition is -0.82% (inactive). With `CC12CCOCC1C2C(=O)Nc1ccc(N=Nc2ccccc2)cc1` (centres undefined), the inhibition was -6.59% (inactive). Next, `CC(=O)NS(=O)(=O)c1ccc(-c2ccc(/C=C3/C(=O)N(CCCO)C(=O)C(C#N)=C3C)o2)cc1`: 3.37% (inactive). For the compound `O=C(c1ccc(NC(=S)NCc2ccc(F)cc2)cc1)N1CCCC1`, the inhibition was 22.4% (inactive). Next, `CC[C@@H]1NC(=O)[C@H]2CN(C(=O)NCc3ccccc3)CCN2C1=O`: 75.7% (active).

Turning to `CCC(C)(C)C(=O)N1CCN(Cc2ccc3c(c2)OCO3)CC1`, the inhibition is 9.89% (inactive).

For `Cn1c(=O)n(Cc2cc3c(cc2Cl)OCO3)c2cccnc21`, the inhibition is 13.7% (inactive). For `CC(C)n1cnc2c(NCc3cccc(C(F)(F)F)c3)nc(Nc3ccncn3)nc21` the value was 12.6% (inactive); for `COc1ccc(C(=O)Nc2ccc3scnc3c2)cc1`, -2.75% (inactive); for `O=C1NC(=S)N(Cc2ccco2)C(=O)/C1=C\c1ccc(N2CCOCC2)cc1`, 75.1% (active). Regarding `COc1cc(/C=C2/NC(=O)N(c3ccccc3)C2=O)cc(OC)c1O`, the inhibition is -14.5% (inactive). For `CC(=O)c1ccc(OCC(=O)N2CCOCC2)cc1` the value was -0.62% (inactive); for `Cc1cccc(C(=O)Nc2ccc3oc(-c4ccc(Cl)c(Cl)c4)nc3c2)c1`, 6.63% (inactive); for `O=C1C(=O)N(Cc2cccnc2)C(c2ccncc2)/C1=C(\O)c1ccccc1` (centres undefined), 11.9% (inactive). For `CCOc1ccc(C(=O)Nc2cccc(-c3nc4cc(C)cc(C)c4o3)c2)cc1[N+](=O)[O-]` the value was 8.35% (inactive); for `CCN1CCN(CCCCOc2ccccc2F)CC1`, 63.7% (active). For `CC(=O)N1CCN(Cc2ccc3c(c2)CN(C(=O)c2cccc(N(C)C)c2)CCO3)CC1` the value was 1.41% (inactive).

A word on the inhibition: it is the relative decrease from the control value, in per cent.

(Values after PubChem BioAssay AID1259374 (The Scripps Research Institute Molecular Screening Center, 2018).)
